Experimental data: PubChem BioAssay (Tox21)
Several values for one entry are separate records, joined by “and”; a condition that tells them apart may be missing. Equal values may be shown once. Records with an inconclusive call do not appear. Where a call stands in place of a potency, no number is given. Some compounds were tested as several samples or in several runs, with calls that do not always agree. Activity calls are given as the source filed them. Unless noted, the call rests on the fitted dose curve; in most records, active means well fitted curve in the direction sought with a large enough effect in the repeat runs; inconclusive means weak or mixed curves; inactive means no such curve, though single readings can be large; an effect the other way counts as inactive or inconclusive.

Legend:
[1] = qHTS assay to identify small molecule agonists of the hypoxia (HIF-1) signaling pathway - cell viability counter screen (AID 1224844; calls by dose curve; further: nearly all actives have a fitted effect of over 50% in size; further: potency means the concentration at half of the fitted maximal effect)
Summary of the method: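 Multiplexed with the HRE beta-lactamase assay, this viability read used CellTiter-Glo luminescence (30 min, RT) on HRE-bla ME-180 cells treated 17 hrs with compounds in 0.5% dialyzed FBS medium.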

[2] = qHTS assay to identify small molecule agonists of H2AX (AID 1224845; active means well fitted activation curve with a large enough effect in the signal ratio in the repeat runs, not every such curve was filed as active; the % refers to the signal ratio)
Summary of the method: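 Phospho-H2AX Ser139 measured by HTRF (ex 320 nm; em 665 and 620 nm) after 24 hr antibody incubation. Compounds, 15 concentrations, 0.76% DMSO, were applied to CHO-K1 cells for 3hr at 37C before lysis.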

[3] = qHTS assay to identify small molecule agonists of H2AX - cell viability counter screen (AID 1224847; calls by dose curve; further: nearly all actives have a fitted effect of over 30% in size; further: potency means the concentration at half of the fitted maximal effect)
Summary of the method: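 After overnight plating of 1000 CHO-K1 cells per well, a 15-concentration compound series was applied for 3 hr at 37C. Luminescence from CellTiter-Glo, read following 30 min at room temperature, reflected cell viability.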

[4] = qHTS RealTime-Glo MT Cell Viability Assay in HepG2 cells - 24 hour (AID 1224867); further: nearly all actives have a fitted effect of over 50% in size; further: potency means the concentration at half of the fitted maximal effect
Summary of the method: (§1)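 HepG2 cells (600/well) were dispensed with RealTime-Glo reagents, incubated 5 h at 37 °C, then treated with compounds in DMSO for up to 40 h. Nonlytic NanoLuc luminescence reflecting viable cells was read at each stated time point.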

[5] = qHTS RealTime-Glo MT Cell Viability Assay in HEK293 cells - 32 hour (AID 1224868); further: nearly all actives have a fitted effect of over 50% in size; further: potency means the concentration at half of the fitted maximal effect
Summary of the method: (§2)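 HEK293 cells seeded with NanoLuc/prosubstrate reagent, rested 5 h at 37 C, then dosed and kept at 37 C up to 40 h. Nonlytic real-time luminescence from viable cells read at 0, 8, 16, 24, 32 and 40 h.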

[6] = A CellTox Green Cytotoxicity Assay to monitor cytotoxicity in HEK293 cells - 0 hour (AID 1224869); further: nearly all actives have a fitted effect of over 50% in size
Summary of the method: (§3)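 Seeding of HEK293 cells together with cytotoxicity dye preceded a 5 h incubation at 37 C/5% CO2. Test compounds in DMSO were then added and fluorescence monitored across 40 h.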

[7] = qHTS RealTime-Glo MT Cell Viability Assay in HepG2 cells - 40 hour (AID 1224870); further: nearly all actives have a fitted effect of over 50% in size; further: potency means the concentration at half of the fitted maximal effect
Summary of the method: (§4)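 Real-time viability: cells seeded at 600 per well together with NanoLuc and cell-permeant prosubstrate, compounds added after 5 h incubation. Luminescence tracked at 0, 8, 16, 24, 32 and 40 h of exposure.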

[8] = qHTS RealTime-Glo MT Cell Viability Assay in HEK293 cells - 16 hour (AID 1224872); further: nearly all actives have a fitted effect of over 50% in size; further: potency means the concentration at half of the fitted maximal effect
Summary of the method: as §2

[9] = qHTS RealTime-Glo MT Cell Viability Assay in HepG2 cells - 8 hour (AID 1224873); further: nearly all actives have a fitted effect of over 55% in size
Summary of the method: as §4

[10] = qHTS RealTime-Glo MT Cell Viability Assay in HEK293 cells - 40 hour (AID 1224874); settings: RealTime-Glo luminescence; max response: stronger effect = lower value; further: nearly all actives have a fitted effect of over 50% in size; further: potency means the concentration at half of the fitted maximal effect
Summary of the method: (§5)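 Tox21 screen in HEK293 using RealTime-Glo MT chemistry, with cells and reagent co-dispensed. Luminescence proportional to viable cell number was captured at intervals during 40 h compound exposure at 37 C.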

[11] = A CellTox Green Cytotoxicity Assay to monitor cytotoxicity in HEK293 cells - 24 hour (AID 1224875); further: nearly all actives have a fitted effect of over 45% in size
Summary of the method: as §3

[12] = A CellTox Green Cytotoxicity Assay to monitor cytotoxicity in HepG2 cells - 16 hour (AID 1224876); further: nearly all actives have a fitted effect of over 45% in size
Summary of the method: (§6)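 Nonlytic assay: viable cells exclude the dye, so fluorescence scales with cell death. HepG2 at 600 cells/well, compounds added after 5 h, signal read across 40 h.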

[13] = qHTS RealTime-Glo MT Cell Viability Assay in HepG2 cells - 32 hour (AID 1224877); further: nearly all actives have a fitted effect of over 55% in size; further: potency means the concentration at half of the fitted maximal effect
Summary of the method: as §1

[14] = A CellTox Green Cytotoxicity Assay to monitor cytotoxicity in HepG2 cells - 24 hour (AID 1224878); further: nearly all actives have a fitted effect of over 45% in size; further: potency means the concentration at half of the fitted maximal effect
Summary of the method: as §6

[15] = A CellTox Green Cytotoxicity Assay to monitor cytotoxicity in HepG2 cells - 40 hour (AID 1224879); further: nearly all actives have a fitted effect of over 40% in size; further: potency means the concentration at half of the fitted maximal effect
Summary of the method: as §6

[16] = qHTS RealTime-Glo MT Cell Viability Assay in HEK293 cells - 0 hour (AID 1224880); further: top concentration of the series differs between compounds; nearly all actives have a fitted effect of over 45% in size
Summary of the method: as §5

[17] = A CellTox Green Cytotoxicity Assay to monitor cytotoxicity in HEK293 cells - 40 hour (AID 1224871); further: nearly all actives have a fitted effect of over 45% in size; further: potency means the concentration at half of the fitted maximal effect
Summary of the method: as §3

[18] = qHTS assay to identify small molecule agonists of the hypoxia (HIF-1) signaling pathway (AID 1224846; active means well fitted activation curve with a large enough effect in the signal ratio in the repeat runs, not every such curve was filed as active; the % refers to the signal ratio)
Summary of the method: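 Hypoxia-pathway activation was scored as increased beta-lactamase from an HRE-controlled reporter in ME-180 cells; plated at 2,000 cells per well with 0.5% dialyzed FBS, they were exposed 17 hrs to compounds and then given CCF4-AM.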

[19] = qHTS assay to identify small molecule antagonists of the estrogen related receptor (ERR) signaling pathway from Tox21 library (AID 1224848); further: nearly all actives have a fitted effect of over 50% in size; further: potency means the concentration at half of the fitted maximal effect
Summary of the method: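 Reading was by luminescence 30 min after ONE-Glo addition. Before that, ERR cells at 2,000 per well had rested 6 h at 37 C/5% CO2 and then received pin-tooled compounds in DMSO for 18 h at 37 C.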

[20] = qHTS assay to identify small molecule agonists of the estrogen related receptor (ERR) signaling pathway from Tox21 library (AID 1224849; calls by dose curve; further: nearly all actives have a fitted effect of over 15% in size); settings: ERR reporter cell line, ONE-Glo luciferase, 18 h
Summary of the method: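 Six hours post-seeding at 37 C/5% CO2, ERR cells receive DMSO-solubilised compounds; after 18 h at 37 C, ONE-Glo reagent is applied and luminescence recorded.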

CN1C(C(=O)Nc2ccccn2)=C(O)c2ccccc2S1(=O)=O
Potency [1]: inactive
outcome [2]: inactive
Potency [3]: inactive
Potency [4]: inactive
Potency [5]: inactive
Potency [6]: inactive
Potency [7]: inactive
Potency [8]: inactive
Potency [9]: inactive
max response [10]: 10.9% (inactive) and -0.648% (inactive)
Potency [11]: inactive
Potency [12]: inactive
Potency [13]: inactive
Potency [14]: inactive
Potency [15]: inactive
Potency [16]: inactive

CC(=O)Oc1ccccc1C(=O)Nc1ncc([N+](=O)[O-])s1
Potency [1]: inactive
outcome [2]: inactive
Potency [3]: 9.16 µM (active) and 24.7 µM (active)
Potency [4]: inactive
Potency [6]: inactive
Potency [7]: inactive
Potency [17]: inactive
Potency [9]: inactive
Potency [11]: inactive
Potency [12]: inactive
Potency [13]: inactive
Potency [14]: inactive
Potency [15]: 11.2 µM (active)

O=C(c1ccc(OCCN2CCCCC2)cc1)c1c(-c2ccc(O)cc2)sc2cc(O)ccc12
Potency [1]: 43.7 µM (active) and 49 µM (active) and inactive
outcome [2]: inactive
Potency [3]: 113 µM (active) and inactive
Potency [4]: 54.9 µM (active) and inactive
Potency [5]: 19.5 µM (active) and 23.9 µM (active)
Potency [6]: inactive
Potency [7]: 54.9 µM (active) and inactive
Potency [17]: 55 µM (active) and 54.9 µM (active)
Potency [8]: 19.5 µM (active) and 21.9 µM (active)
Potency [9]: inactive
Potency [10]: 17.4 µM (active) and 21.9 µM (active) and 23.9 µM (active)
Potency [12]: inactive
Potency [13]: 55 µM (active) and 54.9 µM (active) and inactive
Potency [14]: 55 µM (active) and 54.9 µM (active)
Potency [15]: 49 µM (active) and 26.8 µM (active)

Cc1ccc(C(=O)c2cc(O)c(O)c([N+](=O)[O-])c2)cc1
Potency [1]: inactive
Potency [18]: inactive
Potency [3]: inactive
Potency [19]: 30.6 µM (active) and 26.6 µM (active)
activity change, positive = activation ([20]; at 42.5 µM (top of the series)): -49.4% (inactive)
activity change, positive = activation ([20]; at 92.4 µM (top of the series)): -70.9% (inactive)
Potency [4]: inactive
Potency [5]: inactive
Potency [6]: inactive
Potency [7]: inactive
Potency [17]: inactive
Potency [8]: inactive
Potency [9]: inactive
Potency [10]: 49 µM (active)
Potency [11]: inactive
Potency [12]: inactive
Potency [13]: inactive
Potency [14]: inactive
Potency [15]: 49 µM (active) and inactive
Potency [16]: inactive

COc1cccc2c1C(=O)c1c(O)c3c(c(O)c1C2=O)C[C@@](O)(C(=O)CO)C[C@@H]3O[C@H]1C[C@H](N)[C@H](O)[C@H](C)O1
Potency [1]: 5.49 µM (active) and 10.7 µM (active)
Potency [3]: inactive
Potency [19]: inactive
activity change, positive = activation ([20]; at 42.5 µM (top of the series)): -2.08% (inactive) and 0.0204% (inactive)
Potency [4]: inactive and 1.69 µM (active)
Potency [5]: 123 nM (active) and 213 nM (active)
Potency [6]: inactive
Potency [7]: 952 nM (active)
Potency [17]: inactive
Potency [8]: 346 nM (active)
Potency [9]: inactive
Potency [10]: 97.6 nM (active) and 190 nM (active)
Potency [11]: inactive
Potency [13]: 952 nM (active)
Potency [14]: inactive and 21.3 µM (active)
Potency [15]: inactive
Potency [16]: inactive

C[C@]12CCC(=O)C=C1CC[C@@H]1[C@@H]2C(=O)C[C@@]2(C)[C@H]1CC[C@]2(O)C(=O)CO
Potency [1]: inactive
outcome [2]: inactive
Potency [3]: inactive
Potency [4]: inactive
Potency [5]: inactive
Potency [6]: inactive
Potency [7]: inactive
Potency [8]: inactive
Potency [9]: inactive
max response [10]: -10% (inactive) and -11.4% (inactive)
Potency [11]: inactive
Potency [13]: inactive
Potency [14]: inactive
Potency [15]: inactive
